Rows were chosen to be rich in hits. Some 7% of all compounds tested hit in one or more screens of this group.
Integrin act MD: integrin-mediated muscular dystrophy alleviation activation | alpha7betagal myoblasts, beta-gal FDG fluorescence, 48 h | Potency, µM (titrated, usually from 38.3 µM), inactives show top-dose activation, most hits filed as activators | 0.064% of 350,000 active | AID 624291;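 also: potency is read from the fitted curve at half-maximal effect; 100% = response of the positive control SU9516; nearly all actives have a fitted effect of over 60% in size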
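alpha7betagal+/- myoblasts (passage 13, 250/well) treated 48 h at 37C with compounds at 1:260 dilution of DMSO stock. Lysed, then beta-galactosidase activity read as FDG fluorescence (ex 480/em 540) after 30 min, with pre-read for autofluorescence.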
ATXN2 expr inh: ATXN2 expression inhibition | Potency, µM (series often up to 57 µM), for the others: at the highest dose activity change, negative = inhibition, most hits filed as inhibitors | 0.72% of 360,000 active | HEK-293 ATXN2-luciferase reporter, luminescence, 24 h; also: potency is read from the fitted curve at half-maximal effect; % is scaled to controls: 0 for no effect and ±100 for the full control effect; nearly all actives have a fitted effect of over 55% in size
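ATXN2-luciferase reporter cells (luciferase flanked by upstream and downstream ATXN2 gene portions) were treated 24 h at 37 °C with compounds at up to 57 uM. SteadyGlo luminescence gave expression; GF-AFC fluorescence gave viability.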
D3 antag: blocks the human D3 dopamine receptor | AID 652054 | P35462 | max response, negative = inhibition, % | 2.5% of 360,000 active | D3R cells, DiscoveRx beta-arrestin luminescence, antagonist mode; active compounds read low; in the data active = max response below about -50%; inconclusive = no clear call, values can overlap the other calls; also: % is scaled to controls: 0 for no effect and ±100 for the full control effect
Target sequence (P35462 whole entry, looked up): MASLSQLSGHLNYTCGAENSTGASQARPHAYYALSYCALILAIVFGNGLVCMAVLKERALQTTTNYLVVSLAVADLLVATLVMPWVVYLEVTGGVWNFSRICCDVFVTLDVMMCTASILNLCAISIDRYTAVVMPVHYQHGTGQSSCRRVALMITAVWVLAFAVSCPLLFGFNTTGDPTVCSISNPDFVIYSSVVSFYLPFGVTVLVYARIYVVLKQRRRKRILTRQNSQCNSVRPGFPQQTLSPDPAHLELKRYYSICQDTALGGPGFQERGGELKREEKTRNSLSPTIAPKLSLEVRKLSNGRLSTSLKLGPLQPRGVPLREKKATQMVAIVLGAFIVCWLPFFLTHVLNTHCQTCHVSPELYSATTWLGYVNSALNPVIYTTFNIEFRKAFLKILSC
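Cells expressing the human receptor were seeded at 1500 cells/well, incubated overnight at 37 degrees C in 5% CO2, then exposed to library compounds with dopamine controls for 90 minutes at 37 degrees C before luminescent detection.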
ATXN viability: viability counter-screen for ATXN expression inhibitors; S2 cells (HEK-293 line with an ATXN2-luciferase reporter) viability, CellTiter-Fluor protease fluorescence, 24 h; Potency, µM (series often up to 56.7 µM), hits mostly cytotoxic; 0.49% of 400,000 active; also: potency is read from the fitted curve at half-maximal effect; nearly all actives have a fitted effect of over 40% in size
IL-1B inflam inh: inhibitors of inflammasome signaling (IL-1 beta secretion); 4.7% of 360,000 active; THP-1 LPS/ATP IL-1B secretion, AlphaLISA, 16 h; active compounds read low; activity change, % at 57.5 µM; in the data active = activity change below about -50%; inconclusive = mostly about -30% to -49%; also: % is scaled to controls: 0 for no effect and ±100 for the full control effect
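Secreted IL-1B measured by AlphaLISA bead assay after 16 h compound exposure of THP-1 cells; compounds (final up to 57.5 uM) added 1 h before LPS (250 ng/mL) and ATP (1.25 mM) stimulation; lower signal means less secretion.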
D3 ag: D3 dopamine receptor (human) agonism | D3R DiscoveRx beta-arrestin cells, luminescence, 90 min | max activation, % | 0.58% of 410,000 active | AID 652048; in the data active = max activation above about 30%; also: 0% is about no effect
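Cells at 1500/well, incubated overnight, then treated with pinned compounds (dopamine as control) for 90 min at 37 degrees C. DiscoveRx reagent added for 30 - 60 minutes at room temperature; luminescence read.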
* = called active by the depositor; i = inactive; ? = inconclusive; . = not tested or not shown; [ ] = another dose, or the depositor's remark. Unless noted, calls follow the shape of the dose curve; as a rule, active = well fitted curve in the direction sought with a large enough effect; inconclusive = small, poorly fitted or top-dose-only effect, or another doubt; inactive = no such curve, though single readings can be large; an effect the other way counts as inactive or inconclusive.

SMILES	Integrin act MD	ATXN2 expr inh	D3 antag	ATXN viability	IL-1B inflam inh	D3 ag
O=C(NNC(=O)c1ccccc1F)C1=NN(c2ccccc2)C(=O)CC1	15%	0%	2	i	4	8
Cc1ccc(-c2cc(C(=O)Nc3cccnc3)[nH]n2)c(O)c1C	1%	0%	33	?	?	-2
Cc1cccn2c(=O)c(/C=C(\C#N)C(=O)NCc3ccco3)c(N3CCCC(C)C3)nc12 (centres undefined)	?	-11%	10	i	-53*	12
Cc1cccc(C(=O)NNC(=O)C2CCCCC2)c1O	-24%	.	7	?	18	1
OC(CON=C1c2ccccc2-c2ccccc21)CN1CCNCC1 (centres undefined)	-76%	?	-18	?	-88*	3
CC(C)c1cc(-c2n[nH]c(=O)n2-c2ccc3c(ccn3C)c2)c(O)cc1O	.	0.077µM*	.	.	.	.
O=C(c1cc(-c2ccccn2)nc2c(Cl)cccc12)N1CCN(C(=O)C2CCCO2)CC1 (centres undefined)	-1%	1%	-51*	i	-19	1
CC(C)NC(=O)c1ccc(COCC(F)(F)C(F)F)cc1	9%	0%	-24	i	-10	-11
COc1ccc(CC(=O)NCc2nnc(SCC(=O)N3CCN(c4ccccc4)CC3)n2C)cc1	-15%	-3%	4	i	-3	2
COC(=O)[C@@]1(Cc2ccc(F)cc2)[C@H]2c3cc(C(=O)N4CCCC4)n(Cc4ccc(C)c(F)c4F)c3C[C@H]2CN1C(=O)c1ccccc1	.	0%	-30	?	0	5
CC(Oc1ccc2c3c(c(=O)oc2c1)CCC3)C(=O)NCC1CCC(C(=O)O)CC1 (centres undefined)	-3%	11%	225	i	12	43*
Cc1ccc(S(=O)(=O)N2CCOCC2)cc1NC(=O)C(c1ccc(Cl)cc1)C(C)C (centres undefined)	4%	-11%	0	i	-58*	2
Cc1ccc(C(=O)N2CCN(c3ccc(C(F)(F)F)cn3)CC2)cc1	-7%	-17%	16	i	0	3
CC(=O)NCCc1nc2cc(NS(=O)(=O)c3ccccc3)ccc2n1C	-5%	32%	13	i	-10	0
CCOc1ccc(S(=O)(=O)N2CCOCC2)cc1NC(=O)CSCC(=O)Nc1cccc(C)c1	-6%	-10%	-21	i	4	-2
N#Cc1ccc(C(=O)NCC(c2ccco2)N2CCCCC2)cc1 (centres undefined)	-14%	4%	9	i	8	1
CSC(SC)=C(C(C)=O)C(=O)c1ccc(C)cc1	15%	-9%	-21	?	-50*	-16
O=C(NNc1nccc(C(F)(F)F)n1)Nc1cccc(Cl)c1	0%	4%	1	i	-13	1
CCOc1ccc(N2C(=O)C(C)CNC2=S)cc1 (centres undefined)	20%	-3%	3	i	-8	2
Cc1ccnc(NC(=O)c2cccc(S(=O)(=O)N3CCOCC3)c2)c1	3%	27%	-20	i	-7	1
COC(=O)c1ccccc1Nc1ccccc1	-19%	-5%	1	?	13	2
CCc1ccc(CNC(=O)C2CCCN(c3nnc(C)c4c(C)n(-c5ccccc5)nc34)C2)cc1 (centres undefined)	-83%	?	62	20µM*	-71*	1
CCCCN(CC)CCCNC(=O)c1ccc2c(c1)N(Cc1ccc(C)cc1)C(=O)c1ccccc1S2	.	.	.	.	.	-30
Cc1ccc(-n2nnnc2SCC(=O)Nc2cccc(NC(=O)c3ccco3)c2)cc1C	20%	-4%	23	i	146	2
COC(=O)c1cccc(NC(=O)/C(=C\c2ccco2)NC(=O)c2ccco2)c1	8%	.	6	i	-9	7
SMILES	Integrin act MD	ATXN2 expr inh	D3 antag	ATXN viability	IL-1B inflam inh	D3 ag
C=CCN1CCc2c(cc(O)c(O)c2Br)[C@@H](c2ccccc2)C1	.	1%	3	i	106	83*
CCCNc1nc(-c2cc(C(=O)Nc3ccccc3)on2)cc(C(C)C)n1	0%	-17%	4	i	-101*	7
Nc1ccc(N(CCO)CCO)cc1	14%	-15%	?	i	-8	-3
COc1cc(NC(=O)C23CC4CC(C2)CC(n2nnc(C)n2)(C4)C3)c(OC)cc1Cl	-10%	0%	34	i	1	2
O=C(NCCc1cnc[nH]1)c1ccc(-c2ccccc2)cc1	-44%	-19%	-3	i	-54*	-3
[O-][n+]1cccc2c(Br)cc(Br)c(O)c21	?	-20%	?	i	-62*	-17
CC(C)CC(NC(=O)OCc1ccccc1)C(=O)NC(Cc1ccccc1)C(=O)CCl (centres undefined)	-55%	?	-10	.	-100*	-5
Cc1cc(C)cc(-n2c(C)cc(/C=C3\C(=N)N4N=C(CC(C)C)SC4=NC3=O)c2C)c1	18%	10%	-2	i	-3	4
C#CCNC(=O)c1ccc2sc([C@@H]3O[C@H](CO)[C@H](O)[C@H](O)[C@H]3O)nc2c1	.	7%	-9	i	2	6
Cc1ccc(N(CC(=O)NC2CCCCC2)C(=O)CNC(=O)c2ccco2)cc1F	-9%	-18%	-12	i	-1	2
OCCN1CCN(CCCN2c3ccccc3CCc3ccccc32)CC1	-28%	.	-125*	i	-26	-4
CCOc1ccc(CCNC(=O)C2CCN(c3ncnc4c3nc3n4CCCCC3)CC2)cc1	.	.	.	.	.	66*
Cc1cccc(-c2sc(Nc3ccccc3)n[n+]2-c2ccc(F)cc2)c1	-4%	10%	-18	i	12	-7
Cc1ccc(C)c2[nH]c(=O)c(CN(Cc3ccc4c(c3)OCO4)Cc3nnnn3Cc3ccco3)cc12	8%	3%	-16	i	-60*	-4
Oc1cccc2cc(Nc3ccccc3)cnc12	.	7.1µM*	.	?	.	.
CNCc1ccccc1Sc1cc(O)ccc1O	-45%	?	-55*	?	-100*	-22
CCc1nnc(NC(=O)c2nc(S(=O)(=O)Cc3cccc(C)c3)ncc2Cl)s1	0%	?	-70*	?	-102*	-24
